Experimental findings from PubChem BioAssay (NCATS) are described below.

SMILES strings stand for the structures. “And” between values parts separate entries of the source, which are not always exact repeats. Equal values may be shown once. Records with an inconclusive call do not appear. The source made the active and inactive calls. Unless noted, calls come from the whole dose curve.

Assay [1] can be described thus: qHTS assay for small molecule agonists of retinoid X receptor alpha signaling (AID 588544).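 For activation: 0% = DMSO basal wells and 100% = reference agonist.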 The following applies: HEK293T RXRa-UAS-bla, beta-lactamase reporter, 18 h; 530 nm emission. On the technique in general: In qHTS, concentration-response curves come from the screen itself.
Assay [2] addresses Retinoic acid receptor RXR-alpha (Homo sapiens) (UniProt P19793). Described as above. Particulars: HEK293T RXRa-UAS-bla, beta-lactamase reporter, 18 h; series mostly up to 76.7 µM.
For assay [3], the target named is Thyroid hormone receptor beta (Homo sapiens) (UniProt P10828). Put plainly: qHTS assay for small molecule agonists of thyroid hormone receptor beta signaling (AID 588545).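 Note: 0% = DMSO only and 100% = 10 nM T3.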 Particulars: TR-UAS-bla GripTite HEK 293, beta-lactamase ratio, agonist mode, 18 h, percent of T3 response, DMSO as zero; series mostly up to 76.7 µM. In outline:
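Stimulation of a TR-driven beta-lactamase reporter was quantified in GripTite HEK 293 cells. Compound series ran for 18 hrs; curves were normalized to T3 and DMSO controls and fitted to yield EC50.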

Assay [4] can be described thus: qHTS assay for small molecule antagonists of retinoid X receptor alpha signaling (AID 588546; active = well fitted inhibition curve with a large enough effect in the signal ratio, with a control signal flat, not every such curve was filed as active; the % refers to the signal ratio;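 note: cells stimulated with 9-cis-retinoic acid as agonist; % is set by controls: 0 for no effect and ±100 for the full control effect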). Particulars: HEK293T RXRa-UAS-bla, beta-lactamase ratio, antagonist mode; measured here: W530 green channel, cytotoxicity proxy. In outline:
(§1)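 Beta-lactamase reporter inhibition, read as CCF4 fluorescence ratio (ex 405, em 460/530 nm) after 2 h at RT. HEK293T UAS-bla cells, 2500/well, were stimulated with 9-cis-RA at 500 or 100 nM final alongside test compound for 18 h at 37 C.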

Assay [5] addresses Retinoic acid receptor RXR-alpha (Homo sapiens) (UniProt P19793). The description is as above. Particulars: HEK293T RXRa-UAS-bla, beta-lactamase ratio, antagonist mode. A digest of the protocol: as §1
Assay [6] addresses Thyroid hormone receptor beta (Homo sapiens) (UniProt P10828). The experiment in a line: qHTS assay for small molecule antagonists of thyroid hormone receptor beta signaling (AID 588547; active = well fitted inhibition curve with a large enough effect in the signal ratio, with a control signal flat, not every such curve was filed as active; the % refers to the signal ratio;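 note: cells stimulated with 0.4 nM T3 agonist during compound exposure; % is set by controls: 0 for no effect and ±100 for the full control effect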). The following applies: TR-UAS-bla HEK293, beta-lactamase ratio, antagonist mode, 18 h. A digest of the protocol:
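TR-UAS-bla GripTite HEK293 cells in 2% charcoal/dextran FBS medium were preincubated 4 h at 37 C, given compound (0.59 nM to 92 uM) plus 0.4 nM T3 (final) for 18 h, then CCF4 for 2 h at RT; Hill fit gave IC50.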

For assay [7], the target named is Voltage-gated inwardly rectifying potassium channel KCNH2 (Homo sapiens) (UniProt Q12809). The experiment in a line: qHTS Assay for Small Molecule Inhibitors of the Human hERG Channel Activity (AID 588834; active = well fitted curve in the direction sought with a large enough effect; an effect the other way counts as inactive or inconclusive;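 note: top concentration of the series differs between compounds; % is set by controls: 0 for no effect and ±100 for the full control effect; lower thallium flux fluorescence means stronger hERG block; nearly all actives have a fitted effect of over 50% in size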). The following applies: U2OS BacMam hERG, FluxOR thallium flux fluorescence; series mostly up to 92.2 µM. In outline:
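U2OS cells transduced with hERG via BacMam (MOI ~100), plated 2000/well, loaded with FluxOR thallium dye, compound ~10 min, then stimulation buffer; fluorescence decrease read kinetically; AC50 from Hill fits.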

The nature of assay [8]: qHTS assay for small molecule agonists of the antioxidant response element (ARE) signaling pathway (AID 651741; active = well fitted activation curve with a large enough effect in the signal ratio; the % refers to the signal ratio; note: potency is the fitted concentration of half-maximal effect; for activation: % of control where 0% means no effect). The following applies: HepG2 ARE-bla reporter, beta-lactamase FRET ratio, 16 h; series mostly up to 96 µM. In outline: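 Compounds in DMSO are pinned onto HepG2 ARE-bla cells (2,000/well) that were preincubated 5 h; plates stay 16 h at 37 C, then beta-lactamase activity is detected with LiveBLAzer B/G substrate by fluorescence.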

Assay [9] in a line: qHTS assay for small molecule activators of the p53 signaling pathway (AID 651743; active = well fitted activation curve with a large enough effect in the signal ratio, not every such curve was filed as active; the % refers to the signal ratio; note: % of control where 0% means no effect). The following applies: HCT-116 p53RE-bla, beta-lactamase FRET ratio, 16 h; stronger effect = higher value. A digest of the protocol: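 Cell-based beta-lactamase reporter (p53 response elements, HCT-116 background). After a 5-hour preincubation, cells received compound for 16 hours at 37 C; substrate development ran 2 hours at room temperature.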

A short description of assay [10]: qHTS assay for small molecule activators of the nuclear factor-kappa B (NF-kB) signaling pathway (AID 651749; active = well fitted activation curve with a large enough effect in the signal ratio; the % refers to the signal ratio; note: % of control where 0% means no effect). Particulars: NF-kB-bla ME-180 cells, beta-lactamase FRET ratio, 16 h; stronger effect = higher value. A digest of the protocol:
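Screening used 2,000 ME-180 reporter cells per well exposed to pinned compound (23 nL) or DMSO; after 16 hr at 37C, beta-lactamase expression under NF-kB control was assessed through FRET.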

The nature of assay [11]: qHTS assay for small molecule disruptors of the mitochondrial membrane potential - 1 hr assay (AID 651754). Note: % is set by controls: 0 for no effect and ±100 for the full control effect; nearly all actives have a fitted effect of over 35% in size. The following applies: series mostly up to 92.2 µM. A digest of the protocol: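 HepG2, 2,000 cells/well, overnight attachment; cpd or DMSO 1 hr, 37C/5% CO2; Mito-MPS dye 30 min, 37C; fluorescence monomer (490/535) and aggregate (540/590).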
A short description of assay [12]: qHTS assay for small molecule disruptors of the mitochondrial membrane potential - 5 hr assay (AID 651755). Note: % is set by controls: 0 for no effect and ±100 for the full control effect; nearly all actives have a fitted effect of over 40% in size. Particulars: JC-1-type ratio dye; series mostly up to 92.2 µM. A digest of the protocol:
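HepG2 cells, attached overnight at 37C, were exposed to compound or DMSO for 5 hr at 37C, 5% CO2. Mito-MPS dye was then added for 30 min, and fluorescence read at 490/535 nm (monomers) and 540/590 nm (aggregates).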

For assay [13], the target named is Tumor necrosis factor (Homo sapiens) (UniProt P01375). The experiment in a line: qHTS assay to identify small molecules that stimulate Tumor Necrosis Factor-alpha (TNF-alpha) secretion (AID 651757; active = well fitted curve in the direction sought with a large enough effect in the signal ratio; the % refers to the signal ratio; note: 0% is about no effect). The following applies: Human cells, HTRF 665/615 ratio; series mostly up to 92.2 µM. A digest of the protocol: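 Read-out is HTRF, a TR-FRET sandwich of cryptate- and XL665-labeled anti-TNF-alpha antibodies detecting cytokine secreted by THP-1 cells. Cells had been incubated with test compounds at 37 C for 17 hrs beforehand.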

The nature of assay [14]: qHTS assay for environmental chemicals that activate the Aryl hydrocarbon Receptor (AhR) signaling pathway (AID 651777; active = well fitted curve in the direction sought with a large enough effect; an effect the other way counts as inactive or inconclusive; note: % of control where 0% means no effect; nearly all actives have a fitted effect of over 15% in size). The following applies: 1A2-DRE human hepatoma cells, luciferase, 24 h; activation: stronger effect = higher value. In outline: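 Human hepatoma 1A2-DRE cells stably carrying a DRE/CYP1A2 promoter–luciferase reporter, 1,200 cells/well, exposed to compound 24 hr at 37 C. Luciferase read by One-Glo luminescence after 30 min at room temperature; increased signal marks AhR activation.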

Assay [15] concerns the target Peroxisome proliferator-activated receptor alpha (Homo sapiens) (UniProt Q07869). The experiment in a line: qHTS assay for small molecule agonists of the peroxisome proliferator-activated receptor alpha (PPARalpha) signaling pathway (AID 651778; active = well fitted curve in the direction sought with a large enough effect; an effect the other way counts as inactive or inconclusive; note: % of control where 0% means no effect). The following applies: PathHunter PPARalpha complementation, chemiluminescence, 6 h; stronger effect = higher value. In outline:
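Cells plated at 2,000/well and held overnight at 37 C, 5% CO2, then compound added by pin tool for 6 hr; after PathHunter detection reagent and 60 min at room temperature, chemiluminescence from enzyme complementation was read.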

The target of assay [16] is Nuclear receptor ROR-gamma (Homo sapiens) (UniProt P51449). Put plainly: qHTS assay for small molecule antagonists of the retinoid-related orphan receptor gamma (ROR-gamma) signaling pathway (AID 651802; active = well fitted curve in the direction sought with a large enough effect; an effect the other way counts as inactive or inconclusive;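 note: luciferase reporter luminescence driven by ROR response element; % is set by controls: 0 for no effect and ±100 for the full control effect; nearly all actives have a fitted effect of over 60% in size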). Particulars: ROR-gamma antagonist cell reporter assay; series mostly up to 92.2 µM. In outline: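 CHO, TET-inducible ROR + RORE-LUC reporter, 1536-well qHTS. Compound pinned, doxycycline added, 16hr 37C/5% CO2. ONE-Glo, 30 min RT, luminescence; signal drop scored as antagonism.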

A short description of assay [17]: qHTS assay for small molecule agonists of the antioxidant response element (ARE) signaling pathway measured by Nrf2-dependant transcriptional activity (AID 720636; active = well fitted curve in the direction sought with a large enough effect in the repeat runs; an effect the other way counts as inactive or inconclusive; note: % of control where 0% means no effect). The following applies: ARE-luc HepG2, Nrf2 luciferase reporter, 16 h; series mostly up to 92.4 µM. A digest of the protocol: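 ARE-luc HepG2 cells carrying an Nrf2-responsive luciferase reporter, in medium with 1% dialyzed FBS, exposed to compound for 16 hr at 37 C, 5% CO2. Luminescence read 30 min after ONE-Glo addition.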

The nature of assay [18]: qHTS assay for small molecule agonists of the antioxidant response element (ARE) signaling pathway measured by Nrf2-dependant transcriptional activity - cell viability counter screen (AID 720653; active = well fitted curve in the direction sought with a large enough effect in the repeat runs; an effect the other way counts as inactive or inconclusive; note: % is set by controls: 0 for no effect and ±100 for the full control effect). Particulars: ARE-bla HepG2 viability, CellTiter-Glo ATP luminescence, 16 h; stronger effect = lower value. A digest of the protocol: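 ARE-bla HepG2 cells (2,000/well) rested 5 hrs at 37C/5% CO2, then exposed to compounds in DMSO for 16 hrs. Viability was read in the same wells as intracellular ATP by luminescence, 30 min at room temperature after reagent addition.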

Assay [19] is described as follows: qHTS assay for small molecule antagonists of the retinoid-related orphan receptor gamma (ROR-gamma) signaling pathway - cell viability counter screen (AID 720652; active = well fitted curve in the direction sought with a large enough effect in the repeat runs; an effect the other way counts as inactive or inconclusive;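 note: compound exposure lasted 16 hr before ATP read; % is set by controls: 0 for no effect and ±100 for the full control effect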). Particulars: RORgamma reporter cell line viability counter screen; series mostly up to 92.2 µM. In outline: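 Luminescence from CellTiter-Glo after 30 min at room temperature reported cellular ATP as the cytotoxicity measure. Cells were the CHO reporter line with doxycycline-induced ROR-gamma expression, exposed to compound for 16 hr at 37 C.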

Assay [20] can be described thus: qHTS assay to identify small molecules that stimulate interleukin-8 (IL-8) secretion (AID 651758; active = well fitted activation curve with a large enough effect in the signal ratio; the % refers to the signal ratio; note: 0% is about no effect). The following applies: HTRF ratio (665/615); series mostly up to 92.2 µM. In outline:
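THP-1, 2000 cells/well; cpd 16 h, 37 C; add cryptate + XL665 anti-IL-8 Abs; RT 1-3 h; TR-FRET read.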

Retinoic acid receptor RXR-alpha (Homo sapiens), sequence (P19793 whole entry, looked up): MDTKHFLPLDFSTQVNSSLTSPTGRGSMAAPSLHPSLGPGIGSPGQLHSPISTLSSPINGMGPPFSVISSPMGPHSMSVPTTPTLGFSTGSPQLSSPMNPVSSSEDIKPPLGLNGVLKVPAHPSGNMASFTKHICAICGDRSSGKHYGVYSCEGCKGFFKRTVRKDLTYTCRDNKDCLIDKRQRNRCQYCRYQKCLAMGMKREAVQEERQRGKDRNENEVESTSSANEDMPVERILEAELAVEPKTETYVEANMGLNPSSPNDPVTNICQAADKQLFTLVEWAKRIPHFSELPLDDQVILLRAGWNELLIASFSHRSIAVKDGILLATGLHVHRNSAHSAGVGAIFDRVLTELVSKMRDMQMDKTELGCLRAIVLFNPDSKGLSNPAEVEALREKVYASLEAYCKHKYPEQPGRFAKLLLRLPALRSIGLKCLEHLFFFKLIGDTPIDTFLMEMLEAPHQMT
Nuclear receptor ROR-gamma (Homo sapiens), sequence (P51449 whole entry, looked up): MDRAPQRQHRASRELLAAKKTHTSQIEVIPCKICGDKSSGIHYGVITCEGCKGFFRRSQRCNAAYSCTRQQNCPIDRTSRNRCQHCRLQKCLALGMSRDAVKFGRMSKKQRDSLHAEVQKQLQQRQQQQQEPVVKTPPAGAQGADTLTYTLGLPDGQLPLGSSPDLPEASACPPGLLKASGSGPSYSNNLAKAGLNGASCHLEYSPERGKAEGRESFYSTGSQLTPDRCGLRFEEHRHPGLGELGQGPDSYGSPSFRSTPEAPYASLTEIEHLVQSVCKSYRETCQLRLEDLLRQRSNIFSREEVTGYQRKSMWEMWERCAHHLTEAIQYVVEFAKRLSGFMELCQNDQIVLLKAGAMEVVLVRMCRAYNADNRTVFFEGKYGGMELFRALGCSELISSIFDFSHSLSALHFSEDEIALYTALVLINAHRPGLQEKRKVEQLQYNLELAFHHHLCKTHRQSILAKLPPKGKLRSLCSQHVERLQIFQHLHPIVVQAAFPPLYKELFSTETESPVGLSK
Peroxisome proliferator-activated receptor alpha (Homo sapiens), sequence (Q07869 whole entry, looked up): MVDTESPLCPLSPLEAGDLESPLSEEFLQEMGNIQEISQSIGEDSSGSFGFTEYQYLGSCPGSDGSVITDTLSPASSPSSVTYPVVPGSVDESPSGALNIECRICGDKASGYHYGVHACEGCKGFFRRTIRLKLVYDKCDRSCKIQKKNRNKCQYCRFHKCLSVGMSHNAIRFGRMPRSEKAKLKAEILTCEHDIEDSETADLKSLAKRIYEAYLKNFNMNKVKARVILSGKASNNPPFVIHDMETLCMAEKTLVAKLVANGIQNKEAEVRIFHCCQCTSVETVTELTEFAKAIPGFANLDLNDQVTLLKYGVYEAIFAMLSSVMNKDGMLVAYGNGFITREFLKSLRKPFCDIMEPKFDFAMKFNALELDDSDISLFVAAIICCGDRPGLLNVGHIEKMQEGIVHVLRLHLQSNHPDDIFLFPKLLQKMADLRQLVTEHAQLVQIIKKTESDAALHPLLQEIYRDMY
Thyroid hormone receptor beta (Homo sapiens), sequence (P10828 whole entry, looked up): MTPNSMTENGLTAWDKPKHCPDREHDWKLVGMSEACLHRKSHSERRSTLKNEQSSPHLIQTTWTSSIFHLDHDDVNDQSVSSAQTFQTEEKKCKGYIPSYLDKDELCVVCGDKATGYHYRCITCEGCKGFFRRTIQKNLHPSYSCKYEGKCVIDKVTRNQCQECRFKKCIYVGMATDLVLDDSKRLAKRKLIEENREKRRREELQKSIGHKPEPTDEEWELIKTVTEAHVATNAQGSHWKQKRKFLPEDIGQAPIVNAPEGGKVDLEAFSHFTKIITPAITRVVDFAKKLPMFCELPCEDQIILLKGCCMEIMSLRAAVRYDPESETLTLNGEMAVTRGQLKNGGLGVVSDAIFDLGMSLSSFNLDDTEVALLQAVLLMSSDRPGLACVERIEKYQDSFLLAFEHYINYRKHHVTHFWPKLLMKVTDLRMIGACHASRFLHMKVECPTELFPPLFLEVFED
Voltage-gated inwardly rectifying potassium channel KCNH2 (Homo sapiens), sequence (Q12809 whole entry, looked up): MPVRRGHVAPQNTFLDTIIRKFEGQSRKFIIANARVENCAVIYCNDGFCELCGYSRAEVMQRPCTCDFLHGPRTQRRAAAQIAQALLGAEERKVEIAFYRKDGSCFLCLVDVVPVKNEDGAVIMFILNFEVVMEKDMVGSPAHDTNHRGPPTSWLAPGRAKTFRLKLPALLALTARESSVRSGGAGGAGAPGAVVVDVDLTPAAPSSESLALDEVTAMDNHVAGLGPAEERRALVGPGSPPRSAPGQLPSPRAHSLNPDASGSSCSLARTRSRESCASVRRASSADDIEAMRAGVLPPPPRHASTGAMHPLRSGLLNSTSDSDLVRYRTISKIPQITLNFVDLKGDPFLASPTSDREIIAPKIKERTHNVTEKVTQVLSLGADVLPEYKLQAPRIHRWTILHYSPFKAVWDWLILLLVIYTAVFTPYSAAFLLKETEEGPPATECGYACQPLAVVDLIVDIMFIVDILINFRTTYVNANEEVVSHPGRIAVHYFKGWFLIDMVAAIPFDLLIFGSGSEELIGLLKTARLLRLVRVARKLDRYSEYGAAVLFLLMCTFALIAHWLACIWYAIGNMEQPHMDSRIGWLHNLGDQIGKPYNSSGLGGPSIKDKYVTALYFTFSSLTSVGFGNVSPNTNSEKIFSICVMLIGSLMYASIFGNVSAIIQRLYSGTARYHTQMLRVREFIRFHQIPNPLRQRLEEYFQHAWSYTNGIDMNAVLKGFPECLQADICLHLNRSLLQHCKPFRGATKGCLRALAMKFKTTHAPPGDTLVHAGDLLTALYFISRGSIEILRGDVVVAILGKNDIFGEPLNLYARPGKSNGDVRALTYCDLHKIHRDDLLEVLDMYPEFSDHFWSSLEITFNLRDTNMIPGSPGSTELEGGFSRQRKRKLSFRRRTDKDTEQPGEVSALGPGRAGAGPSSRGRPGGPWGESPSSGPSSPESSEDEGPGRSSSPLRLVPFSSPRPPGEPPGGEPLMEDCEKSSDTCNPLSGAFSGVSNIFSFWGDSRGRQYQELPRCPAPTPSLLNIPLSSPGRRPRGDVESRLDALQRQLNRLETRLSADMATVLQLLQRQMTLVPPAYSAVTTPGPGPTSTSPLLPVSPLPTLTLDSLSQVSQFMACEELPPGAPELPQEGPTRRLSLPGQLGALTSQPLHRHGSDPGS
Tumor necrosis factor (Homo sapiens), sequence (P01375 whole entry, looked up): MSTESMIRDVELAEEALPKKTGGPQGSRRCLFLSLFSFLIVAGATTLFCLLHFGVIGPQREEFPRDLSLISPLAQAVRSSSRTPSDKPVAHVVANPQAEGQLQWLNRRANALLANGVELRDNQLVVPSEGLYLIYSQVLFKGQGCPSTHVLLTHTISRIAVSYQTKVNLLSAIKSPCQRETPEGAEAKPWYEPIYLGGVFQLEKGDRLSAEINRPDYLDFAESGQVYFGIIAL

Consider `Cc1cc(C)cc(N)c1`, for which the max response in assay [1] was -7.06%; in [4], 1.47%; in assay [5], 9.88% (inactive); in [15] it was -1.33% (inactive); in [18], -5.34% (inactive). The molecule was classed as inactive in assay [2], in [3] and in assay [17]. Also, the activity change % (negative = inhibition) in assay [6] was -11.7% (inactive). Besides, the Potency result in [7], in [8], in [11], in assay [12], in [13] and in assay [16] was “inactive” throughout. Moreover, the figures for the activation in assay [9], in assay [10] and in assay [14] were -1.89% (inactive), 0.882% (inactive) and 2.65% (inactive), respectively.
Consider `Nc1cc(Cl)c(N)c(Cl)c1`, for which the max response in [1] is -14.2%; in assay [4] it was 7.26% and 6.97%; in [5], -5.31% (inactive) and -44.9% (inactive); in assay [15] it was 1.23% (inactive) and -1.85% (inactive); in assay [18], -6.05% (inactive) and -8.26% (inactive). In addition, the outcome in [2], in assay [3] and in [17] was inactive. In assay [6], the activity change % (negative = inhibition) is -9.25% (inactive). In addition, the Potency entry in [7], in [11], in assay [12], in assay [16] and in assay [19] was “inactive” in each case. Also, the Potency in assay [8] is 42.2 µM (active). Further, in assay [9], the activation was 0.0675% (inactive) and 1.35% (inactive).
On to `O=C(O)c1ccccc1Cl`, for which the max response in assay [1] is 0.58%; in assay [4], 6.35%; in [5], 2.61% (inactive); in assay [15] it was -0.83% (inactive); in assay [18] it was -0.91% (inactive). Also, the result in assay [2], in [3] and in assay [17] was inactive. In [6], the activity change % (negative = inhibition) was -4.08% (inactive). Also, the Potency result in assay [7], in assay [8], in [12], in [13], in [20] and in assay [16] was “inactive” throughout. The activation in assay [9] is -4.07% (inactive); in assay [10], -0.473% (inactive); in assay [14] it was -2.05% (inactive).
